Compound activity as filed in PubChem BioAssay.
Most compounds without a hit are left out; they make up all but 21% or so of the library.
Pf growth 96h: Primary qHTS for delayed death inhibitors of the malarial parasite plastid, 96 hour incubation; P. falciparum luciferase reporter growth, 96 h; 320,000 tested, 6.9% active; Potency, µM (titrated, usually from 28.7 µM), inactives show at the highest dose activity change, negative = inhibition, hits mostly inhibitors; note: potency is the fitted concentration of half-maximal effect; % is set by controls: 0 for no effect and ±100 for the full control effect
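P. falciparum expressing integrated firefly luciferase grown in erythrocytes (2% hematocrit, 0.05% parasitemia final) with compounds for 96 hours at 37 C, 5% CO2. Growth inhibition read as loss of luminescence after adding luciferase detection reagent.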
Pf growth 48h: Primary qHTS for delayed death inhibitors of the malarial parasite plastid, 48 hour incubation | Potency, µM (titrated, usually from 28.7 µM), for inactives: at the highest dose activity change, negative = inhibition, hits mostly inhibitors | P. falciparum luciferase growth in erythrocytes, 48 h | AID 504832, 2011 | 310,000 tested, 5.9% active; note: potency is the fitted concentration of half-maximal effect; % is set by controls: 0 for no effect and ±100 for the full control effect
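Parasite viability was followed by luminescence of a genomically integrated firefly luciferase. Cultures held 0.1% parasitemia at 2% hematocrit (final), incubated under 5% CO2 at 37 C.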
AMA1 RON2 block: qHTS for Inhibitors of AMA1-RON; Towards Development of Antimalarial Drug Lead: Primary Screen; Plasmodium falciparum AMA1 (3D7) - RON2 peptide interaction; AlphaScreen AMA1-biotinylated RON2 peptide binding; Potency, µM (series often up to 58.2 µM), for the others: top-dose activity change, negative = inhibition, most hits filed as inhibitors; 360,000 tested, 0.2% active;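 note: potency is the fitted concentration of half-maximal effect; 0% = vehicle wells and -100% = peptide control; nearly all actives have a fitted effect of over 45% in size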
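AMA1 (3D7) with his tag at 25 nM final met compounds first, then biotinylated RON2 peptide at 25 nM; detection used donor plus acceptor beads, 10 µg/mL apiece, read by AlphaScreen after 30 min at room temperature.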
HCV inh: qHTS Assay for Inhibitors of Hepatitis C Virus (HCV); Potency, µM (doses to about 41.8 µM), for the others: at the top dose activity change, negative = inhibition, most hits filed as inhibitors; AID 651820, 2012; 340,000 tested, 3.4% active; Huh7.5.1 HCVcc-Cre infection, luciferase reporter, 44 h; note: potency is the fitted concentration of half-maximal effect; % is set by controls: 0 for no effect and ±100 for the full control effect
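1,000 cells/well; 4 h culture; + compound; + HCVcc-Cre (~0.5 moi); 44 h; luciferase substrate, RT 15 min; read 15 sec.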
Shiga inhibitor: A qHTS for Small Molecule Inhibitors of Shiga Toxin | Vero cells, Shiga toxin protein synthesis inhibition reporter | inhibition, % at 38.7 µM | 290,000 tested, 9.2% active | AID 2315, 2010; in the data active = inhibition mostly above about 28%, no sharp cut-off; inactive = mostly below about 43%; note: 0% is about no effect
Cycloheximide cs: Cycloheximide Counterscreen for Small Molecule Inhibitors of Shiga Toxin; cell reporter, cycloheximide protein synthesis inhibition counterscreen; max response, %; 300,000 tested, 12% active; AID 2314, 2010; in the data active = max response mostly above about 13%, no sharp cut-off; inactive = mostly below about 14%; note: read at 38.3 µM for the half of the compounds with a filed dose; 0% is about no effect
The depositor's hits bear a star; ! = a repeat was not active; [ ] = dose if it differs, or a comment. Unless noted, calls come from the whole dose curve; as a rule, active = well fitted curve in the direction sought with a large enough effect; inconclusive = small, poorly fitted or top-dose-only effect, or another doubt; inactive = no such curve, though single readings can be large; an effect the other way counts as inactive or inconclusive.

CCCC(NC(=O)C(C)Sc1nnnn1C1CC1)c1ccccc1 (stereo not drawn) was read as Pf growth 96h -23.0%, Pf growth 48h -6.5%, AMA1 RON2 block 19.2% and HCV inh -1.4%.
`CCOc1ccc(CC(=O)Nc2sc(Cc3ccccc3)c(C)c2C(N)=O)cc1OCC` gave Pf growth 96h 9.28µM*, Pf growth 48h inconclusive, AMA1 RON2 block -22.9%, HCV inh -15.6%, Shiga inhibitor -11.6 and Cycloheximide cs 7.7.
`COc1cccc(C(Nc2ccccn2)c2c(NC(=O)c3ccco3)sc(C)c2C)c1` (stereo not drawn) gave Pf growth 96h inconclusive, Pf growth 48h 8.28µM*, AMA1 RON2 block -25.4%, HCV inh inconclusive, Shiga inhibitor 6.0 and Cycloheximide cs 0.9.
Screening NC(=O)C1(Nc2ccc(Cl)cc2)CCCC1 returned AMA1 RON2 block 38.7% and HCV inh 4.2%.
For CC(=O)NO the results were Pf growth 96h -9.4%, Pf growth 48h -6.5%, AMA1 RON2 block -8.7% and HCV inh -3.9%.
For NCCS the results were Pf growth 96h 8.6%, Pf growth 48h 4.3%, AMA1 RON2 block 2.5%, HCV inh 0.562µM*, Shiga inhibitor -14.4 and Cycloheximide cs -2.2.
`Cc1ccc(OCc2nnc(SCC(=O)O)n2-c2ccccc2)cc1` gave AMA1 RON2 block -0.4% and HCV inh 22.5%.
`Cc1oc2c(C)c(O)ccc2c(=O)c1-c1cnn(-c2ccccc2)c1` gave Pf growth 96h -8.6%, Pf growth 48h 0.2%, AMA1 RON2 block -9.7%, HCV inh -18.5%, Shiga inhibitor 15.0 and Cycloheximide cs -1.4.
C/C=C1\COC(C(=O)NCc2ccccn2)(C(F)(F)F)C=C1C=C(C)C (stereo not drawn) was read as Shiga inhibitor 2.7 and Cycloheximide cs 18.1.
Screening Cc1nc2c(C#N)c(C)[nH]n2c(=O)c1Cc1ccccc1 returned Pf growth 96h 19.2%, Pf growth 48h 16.7%, AMA1 RON2 block -4.2%, HCV inh -7.8%, Shiga inhibitor -18.1 and Cycloheximide cs 1.6.
Cc1ccc(C)c(C2(O)CC(C)N(C)CC2C)c1 (stereo not drawn) was read as Pf growth 96h 6.57µM*, Pf growth 48h -1.6%, AMA1 RON2 block -4.6%, HCV inh -2.9%, Shiga inhibitor -7.6 and Cycloheximide cs -1.9.
For CC(C)(C)n1nnnc1C(c1cccnc1)N1CCOCC1 (stereo not drawn) the results were Pf growth 96h 24.9%, Pf growth 48h -0.4%, AMA1 RON2 block -16.7%, HCV inh 7.8%, Shiga inhibitor -10.8 and Cycloheximide cs -0.9.
For COCCNC(=O)C1CCCN(C(=O)c2cc(C)n(C(C)(C)C)n2)CC1 (stereo not drawn) the results were AMA1 RON2 block -0.2%.
`CCc1ccc(Nc2n[n+](-c3ccccc3)c(-c3c(Cl)cccc3Cl)s2)cc1` gave Pf growth 96h inconclusive, Pf growth 48h 10.4µM*, AMA1 RON2 block inconclusive, HCV inh 5.62µM*, Shiga inhibitor -1.3 and Cycloheximide cs 0.2.
Screening O=C(NC(c1ccccc1)c1ccccc1)c1ccc(CO)cc1 returned Pf growth 96h inconclusive, Pf growth 48h inconclusive, AMA1 RON2 block 0.7%, HCV inh -4.1%, Shiga inhibitor -1.4 and Cycloheximide cs -2.0.
`CC(=O)c1sc(N/N=C\c2ccc(N(C)C)cc2)nc1C` gave Pf growth 96h inconclusive, Pf growth 48h 112.7%, AMA1 RON2 block 32.4%, HCV inh -18.8% and Cycloheximide cs 31.0*.
C/C(=N\NC(=O)Cc1ccccc1)c1ccc(Cl)s1 was read as Pf growth 96h inconclusive, Pf growth 48h 25.4%, AMA1 RON2 block 5.2%, HCV inh 1.5%, Shiga inhibitor -13.6 and Cycloheximide cs 2.3.
Screening Cc1ccc2nc(-c3cccnc3)c(Nc3ccccc3C)n2c1 returned Pf growth 96h -3.8%, Pf growth 48h inconclusive, AMA1 RON2 block 18.2%, HCV inh -9.9%, Shiga inhibitor -14.4 and Cycloheximide cs -6.2.
For Clc1nccnc1N/N=C/c1ccc(Br)cc1 the results were Pf growth 96h -29.9%, Pf growth 48h 127.9%, AMA1 RON2 block 16.5%, HCV inh -5.5%, Shiga inhibitor 40.4* and Cycloheximide cs 39.5*.
For O=C1NC(=O)N(c2ccc3c(c2)OCO3)C(=O)/C1=C/c1cccs1 the results were Pf growth 96h 18.5%, Pf growth 48h 16.6%, AMA1 RON2 block 17.8%, HCV inh 25.8%, Shiga inhibitor 48.7* and Cycloheximide cs 1.1.
For CCCn1c(=O)[nH]c(=O)c2c(C(=O)OCC)cc(-c3cccs3)nc21 the results were Pf growth 96h inconclusive, Pf growth 48h inconclusive, AMA1 RON2 block -6.6%, HCV inh inconclusive, Shiga inhibitor 44.0* and Cycloheximide cs 31.4*.
`CC(C)(C)OC(=O)NC(CCNC=C1C(=O)OC(C)(C)OC1=O)C(=O)O` (stereo not drawn) gave Pf growth 96h 8.28µM*, Pf growth 48h 23.3%, AMA1 RON2 block 2.6%, HCV inh -21.7%, Shiga inhibitor -13.2 and Cycloheximide cs -0.7.
O=C(Nc1ccccc1)Nc1nnc(Cc2ccc(F)cc2)s1 was read as Pf growth 96h 8.28µM*, Pf growth 48h inconclusive, AMA1 RON2 block 4.0%, HCV inh -3.3%, Shiga inhibitor -3.3 and Cycloheximide cs -2.2.
CCn1c(=O)cc(SCC(=O)Nc2ccc3c(c2)OCO3)c2ccccc21 was read as Pf growth 96h 9.1%, Pf growth 48h 23.5%, AMA1 RON2 block -8.1%, HCV inh inconclusive, Shiga inhibitor 24.9 and Cycloheximide cs 9.9*.
For Cc1ccc(S(=O)(=O)/N=C(/Nc2cccc(O)c2)c2ccccc2)cc1 the results were Pf growth 96h 71.8%, Pf growth 48h -6.5%, AMA1 RON2 block -0.6%, HCV inh 11.2µM*, Shiga inhibitor -5.4 and Cycloheximide cs -3.0.
`O=C(Nc1nnc(CSCc2ccccc2F)s1)c1cccc([N+](=O)[O-])c1` gave Pf growth 96h 13.1µM*, Pf growth 48h 18.7%, AMA1 RON2 block 41.6%, HCV inh 0.6%, Shiga inhibitor -8.6 and Cycloheximide cs -3.2.
For NS(=O)(=O)c1cccc(NC(=O)c2ccno2)c1 the results were Pf growth 96h 31.4%, Pf growth 48h 37.5%, AMA1 RON2 block -11.6%, HCV inh 2.6%, Shiga inhibitor 2.7 and Cycloheximide cs 1.0.
